The campaign covered roughly 310,000 compounds. About 3,900 (1.3%) were called active. The sample holds actives, similar compounds and a random draw of the others, so the mix is not that of the screen.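 The calls were made as follows: active = calcium-response B-score plate-corrected more than 3 library SD below zero, starting fluorescence within 5 deviations, no agonist response on first addition; inactive = the rest.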
These compounds were tested against Mas-related G-protein coupled receptor member X1 (Homo sapiens) (UniProt Q96LB2) (assay: antagonists of human MrgX1 receptor, primary screen, HEK293 cells, Fluo-4 calcium flux (AID 588676;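 as to B-score: peak minus trough fluorescence over baseline after final BAM8-22 challenge near maximal dose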)). Details: Fluo-4, BAM8-22 antagonism, at 10 µM; stronger effect = lower value.
Mas-related G-protein coupled receptor member X1 (Homo sapiens), sequence (Q96LB2 whole entry, looked up): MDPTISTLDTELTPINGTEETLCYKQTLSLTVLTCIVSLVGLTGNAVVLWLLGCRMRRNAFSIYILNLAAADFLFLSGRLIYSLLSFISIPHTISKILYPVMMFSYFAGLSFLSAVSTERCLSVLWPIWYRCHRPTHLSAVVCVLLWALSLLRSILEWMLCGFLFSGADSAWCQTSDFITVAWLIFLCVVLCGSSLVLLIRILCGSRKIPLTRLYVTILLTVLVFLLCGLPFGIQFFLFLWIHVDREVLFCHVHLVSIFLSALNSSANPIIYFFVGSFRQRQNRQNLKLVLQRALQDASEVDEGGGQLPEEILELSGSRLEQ
In the case of O=C(O)c1ccc2c(c1)C(=O)N(NC(=O)c1ccc(O)cc1)C2=O, the B-score is reported as “inactive”.
In the case of O=C(Cc1ccccc1)Nc1cccc(NC(=O)c2ccccc2)c1, the B-score is reported as “inactive”.
With Cc1cccc(N2C(=O)c3ccc(C(=O)Nc4cccc(C(=O)O)c4)cc3C2=O)c1 the B-score was “inactive”.
With CN(C)C(=O)N=NC(=O)N(C)C the B-score was “inactive”.
In the case of Nc1nc(NCC2CCCO2)nc(Nc2ccccc2F)c1[N+](=O)[O-] (configuration not stated), the B-score is reported as “inactive”.
FC(F)(F)c1cccc(-c2cc3ccccc3nc2N2CCCC2)c1 was tested, and the B-score was “inactive”.
Cc1cc(NC(=O)COC(=O)c2ccc(F)c(S(=O)(=O)N3CCOCC3)c2)no1 was tested, and the B-score was “inactive”.
For Cc1cc(C)n(C(=O)c2ccc(C)c(S(=O)(=O)N3CCOCC3)c2)n1, the B-score was “inactive”.
Cc1nc2ccccc2nc(C)c1=NOCc1ccc(Cl)cc1Cl was tested, and the B-score was “inactive”.
For COc1ccc(-c2cc(C(=O)N(C)Cc3ccc(OC)c(OC)c3OC)c3ccccc3n2)cc1OC, the B-score was “inactive”.
In the case of CC(C)CCC(C)NC(=O)c1ccc2nccnc2c1 (configuration not stated), the B-score is reported as “inactive”.
With O=C(c1cc(-c2ccccc2O)on1)N1CCCC1 the B-score was “inactive”.
For CC(C)=C1C2CCC1C1C(=O)N(NC(=O)c3ccco3)C(=O)C21 (configuration not stated), the B-score was “inactive”.
With CCOC(=O)N1CCN(S(=O)(=O)c2ccc(OC)cc2)CC1 the B-score was “inactive”.
For O=C(NCCCN1CCOCC1)c1ccc([N+](=O)[O-])cc1[N+](=O)[O-], the B-score was “inactive”.
With Cc1cc(C)nc(N2CCC(C(=O)Nc3ccc4c(c3)OCCO4)CC2)n1 the B-score was “inactive”.
With Cc1ccccc1OCC(=O)Nc1nc(C)c(C(=O)N(C)C)s1 the B-score was “inactive”.
For COc1cc2c(C(=O)N3CCN(C)CC3)c(CSc3ccccc3)n(C)c2cc1Br, the B-score was “inactive”.
For CCc1ccc(C(=O)NC(=S)Nc2ccccc2N2CCOCC2)cc1, the B-score was “inactive”.
With CCCn1c(O)c(CN2CCCC(C)C2)c(C)c(C#N)c1=O (configuration not stated) the B-score was -5.29 (active).
With Cc1cccc(N(CC(=O)Nc2ccc(-c3nc4ccc(C)cc4s3)cc2)S(C)(=O)=O)c1 the B-score was “inactive”.
CCOc1cc(-c2conc2N)cc(OCC)c1OCC was tested, and the B-score was -6.9 (active).
With CCc1cc2cc(OC)ccc2nc1SCC(=O)Nc1cc(OC)c(OC)cc1C(=O)O the B-score was “inactive”.
For Cc1cccc(C)c1NC1=NC(=S)N(c2ccc(N(C)C)cc2)C1(C)C, the B-score was “inactive”.
In the case of O=S(=O)(c1ccc2ccccc2c1)N1CCN(S(=O)(=O)N2CCOCC2)CC1, the B-score is reported as -11.5 (active).
With O=[N+]([O-])c1cccc(S(=O)(=O)NCc2ccccn2)c1 the B-score was “inactive”.
In the case of Cc1nn(-c2ccccc2)c(C)c1NC(=O)COC(=O)c1cc(Cl)ccc1O, the B-score is reported as “inactive”.
In the case of O=C(c1cccs1)C1C(c2ccc(Br)cc2)NC(=S)NC1(O)C(F)(F)F (configuration not stated), the B-score is reported as -6.04 (active).
In the case of Cc1ccccc1NC(=O)Cn1cc(C(=O)C2CC2)c2ccccc21, the B-score is reported as “inactive”.
Nc1ccc(SCCN2C(=O)c3ccccc3C2=O)cc1 was tested, and the B-score was “inactive”.
In the case of Fc1ccc(-c2ccc(CNCc3ccccn3)o2)cc1Cl, the B-score is reported as “inactive”.
O=C(NCC(=O)N(Cc1cccs1)C(C(=O)NC1CCCCC1)c1ccco1)c1cccs1 (configuration not stated) was tested, and the B-score was “inactive”.
In the case of Cc1nnc(SCc2cc(=O)[nH]c(N3CCN(Cc4ccccc4)CC3)n2)s1, the B-score is reported as “inactive”.
For OCC1(Cc2ccccc2C(F)(F)F)CCN(Cc2cccc3cnccc23)CC1, the B-score was -7.22 (active).
COc1ccc(C2=NN(C(C)=O)C(c3ccccc3)C2)cc1 (configuration not stated) was tested, and the B-score was “inactive”.
In the case of Cc1ccc(S(=O)(=O)NNC(=O)/C=C/c2cccc(F)c2)cc1, the B-score is reported as “inactive”.
In the case of CCOc1ccc(CN2CCN(Cc3ccc4cc(F)ccc4n3)CC2CCO)cc1 (configuration not stated), the B-score is reported as “inactive”.
Cn1nc(C(F)(F)F)cc1-c1ccc(/C=C(\C#N)C(=O)c2cccc(C(F)(F)F)c2)s1 was tested, and the B-score was “inactive”.
For CCCCN(C(=O)CCNC(=O)NC12CC3CC(CC(C3)C1)C2)c1c(N)n(CCCC)c(=O)[nH]c1=O, the B-score was “inactive”.
In the case of O=C(NCCc1csc(-c2ccccc2)n1)c1ccccc1F, the B-score is reported as “inactive”.
O=C(CN1CCCCCC1)Nc1c(Cl)cc(Cl)cc1Cl was tested, and the B-score was “inactive”.
In the case of Cc1cc(NC(=O)CSC2=NS(=O)(=O)c3cc(Cl)ccc3N2)no1, the B-score is reported as “inactive”.
In the case of CCOC(=O)C1CCN(C(=O)CN2C(=O)c3cccnc3Oc3ccc(C)cc32)CC1, the B-score is reported as “inactive”.
In the case of O=[N+]([O-])c1ccc2c(c1)C(N1CCOCC1)/C(=C/C1(O)CCCCC1)O2 (configuration not stated), the B-score is reported as “inactive”.
In the case of COCCCNCC(=O)Nc1sc(C)c(C)c1C(=O)OC, the B-score is reported as “inactive”.
For O=C(Nc1ccc(Br)cc1)c1cc(S(=O)(=O)Nc2ccccn2)ccc1Cl, the B-score was “inactive”.
For CCOC(=O)CSc1nc(C)c(Oc2ccc(Cl)cc2Cl)c(=O)[nH]1, the B-score was “inactive”.
With O=C(NC1CCN(Cc2ccccc2)CC1)c1cc(Br)c(Br)[nH]1 the B-score was “inactive”.
For CCCCCc1nnc(NC(=O)c2ccc(=O)n(C)n2)s1, the B-score was “inactive”.
CCOC(=O)Cc1csc(NC(=O)COc2ccc3c(C)cc(=O)oc3c2)n1 was tested, and the B-score was “inactive”.
For O=C(c1ccc(O)cc1)c1ccc(C(=O)O)c(C(=O)O)c1, the B-score was -10.2 (active).
In the case of CC(C)(C)n1nc2c(c1NC(=O)c1ccc(S(=O)(=O)N3CCCC3)cc1)CS(=O)C2 (configuration not stated), the B-score is reported as -5.73 (active).
With COc1ccc(N2CCN(C(=O)c3cn(C)c4ccc(S(=O)(=O)N5CCOCC5)cc4c3=O)CC2)cc1 the B-score was “inactive”.
In the case of OC(c1ccccc1)c1nccn1Cc1ccccc1 (configuration not stated), the B-score is reported as “inactive”.
With Cc1ccc(C(=O)C(C)OC(=O)Cc2n[nH]c(=O)c3ccccc23)cc1C (configuration not stated) the B-score was “inactive”.
O=C(NC(C(=O)NCCN1CCOCC1)C12CC3CC(CC(C3)C1)C2)C1CCCCC1 (configuration not stated) was tested, and the B-score was “inactive”.
For Cc1ccc(C)c(NC(=O)C2Cc3ccccc3CN2C(=O)OCc2ccccc2)c1 (configuration not stated), the B-score was “inactive”.
With COc1ccc(NC(=O)c2ccco2)cc1NC(=O)c1ccc(C#N)cc1F the B-score was “inactive”.
CCOc1ccc(C(=O)NCCCN2CCCC2=O)cc1 was tested, and the B-score was “inactive”.
In the case of CCOC1CCCCC1NS(=O)(=O)c1ccc(Cl)cc1 (configuration not stated), the B-score is reported as -6.36 (active).
In the case of CC(=O)Nc1ccc(Oc2ccc3c(c2)C(=O)NC3=O)cc1, the B-score is reported as “inactive”.
COc1ccc(CC(=O)Nc2nc(-c3ccc(F)c(F)c3)cs2)cc1OC was tested, and the B-score was -5.43 (active).
With COc1cccc2cc(/C(C)=N/NC(=O)c3ccco3)oc12 the B-score was “inactive”.
In the case of CCOc1ccc(NC(=O)COc2ccc(C(=O)NC3CCCc4ccccc43)cc2OC)cc1 (configuration not stated), the B-score is reported as “inactive”.
For Cc1ccc(CCC(=O)Nc2ncc(Cc3cc(Cl)ccc3Cl)s2)o1, the B-score was “inactive”.
With Cc1ccccc1NC(=O)CCOc1ccccc1 the B-score was “inactive”.
For Cc1nnc(SCC(=O)Nc2ccc(S(=O)(=O)Nc3ccc(Cl)nn3)cc2)s1, the B-score was “inactive”.
For S=C(NCc1ccco1)Nc1ccc2c(c1)OCCO2, the B-score was “inactive”.
In the case of COc1ccc(C(=O)NCc2nnc(SCCOc3ccccc3)n2C)cc1, the B-score is reported as -8.04 (active).
CC1(C)Cc2cccc(OCC(=O)N3CCN(c4ccc([N+](=O)[O-])cc4)CC3)c2O1 was tested, and the B-score was “inactive”.
COc1ccc(/C(O)=C2/C(=O)C(=O)N(CC3CCCO3)C2c2ccc(OC)c(OC)c2)cc1 (configuration not stated) was tested, and the B-score was “inactive”.
CCOC(=O)c1nn(-c2cccc(C)c2)cc1C(=O)c1ccccc1 was tested, and the B-score was “inactive”.
For O=C1CSC2=NCN(c3ccccc3)CN12, the B-score was “inactive”.
In the case of CS(=O)(=O)Nc1ccccc1N=C(c1ccccc1)c1ccccc1, the B-score is reported as “inactive”.
C=CC[n+]1c(-c2ccc(C)cc2)csc1NNC(=O)Nc1ccccc1 was tested, and the B-score was “inactive”.
CN(CC(=O)Nc1ccccc1Cl)C(=O)COc1cccc2c1OC(C)(C)C2 was tested, and the B-score was -5.16 (active).
For O=C(Cc1ccccc1)Nc1c(C(=O)N2CCCCCC2)cnn1-c1ccccc1, the B-score was “inactive”.
With COc1ccc(Cl)cc1NS(=O)(=O)c1cccc(C(=O)NC2CCC(O)CC2)c1 (configuration not stated) the B-score was “inactive”.
C1=C(N2CCOCC2)/C(=C/c2nc3ccccc3[nH]2)CC1 was tested, and the B-score was -5.3 (active).
For CCCN1C2CCCC1CC(NC(=O)NC13CC4CC(CC(C4)C1)C3)C2 (configuration not stated), the B-score was “inactive”.
With Cc1ccc(-c2cn(S(=O)(=O)c3cccc([N+](=O)[O-])c3)nc2N)cc1 the B-score was “inactive”.
For CCOc1ccc(CCNC(=O)COC(=O)c2ccc(F)c(S(=O)(=O)N3CCOCC3)c2)cc1OCC, the B-score was -5.64 (active).
For C=CCOc1cccc(C2C(C(=O)c3ccc(C)o3)=C(O)C(=O)N2c2nnc(C)s2)c1 (configuration not stated), the B-score was -4.61 (active).
O=C1CCCc2c1nc(-c1cccc(Cl)c1)n2O was tested, and the B-score was -7.62 (active).
N#Cc1ccc(OCc2nnc(-c3ccc([N+](=O)[O-])cc3)o2)cc1 was tested, and the B-score was -5.3 (active).
In the case of Cc1ccc(Nc2nc(-c3ccc(O)cc3O)cs2)nc1, the B-score is reported as -4.59 (active).
In the case of COc1cc(CC(=O)Nc2nc(-c3ccc(F)c(F)c3)cs2)cc(OC)c1OC, the B-score is reported as “inactive”.
With Cc1ccc(CN(CC(=O)NCC2CCCO2)S(=O)(=O)c2ccc(C)cc2)cc1 (configuration not stated) the B-score was “inactive”.
In the case of Fc1ccccc1Cc1ccc(Cl)nn1, the B-score is reported as “inactive”.
In the case of COC(=O)[C@@H]1C[C@@]2(O)[C@@H](O)[C@@H](O)[C@@H](O)C[C@H]2N1Cc1ccc(C)s1, the B-score is reported as “inactive”.
In the case of COc1ccc(NC(=O)CN(Cc2ccccc2)S(C)(=O)=O)cc1OC, the B-score is reported as “inactive”.
For O=C(NCCCc1ccccc1)C(=O)c1c[nH]c2ccccc12, the B-score was “inactive”.
CCOC(=O)c1sc(NC(=O)CSc2nnc(-c3ccco3)o2)c(C(=O)OCC)c1C was tested, and the B-score was “inactive”.
In the case of Cc1c(CCO)c(=O)[nH]n1C(=O)c1c(F)cccc1F, the B-score is reported as “inactive”.
In the case of Nc1nc(NCc2ccccc2)n(-c2ccccc2)n1, the B-score is reported as “inactive”.
COc1ccccc1C(=O)NNC(=O)CCN1C(=O)/C(=C\c2ccccc2)SC1=S was tested, and the B-score was “inactive”.
With COc1cccc2sc(N(CCCN(C)C)C(=O)CCS(=O)(=O)c3ccccc3)nc12 the B-score was “inactive”.
With FC(F)(F)c1cc(-c2cccs2)nc(NCc2ccco2)n1 the B-score was -5.29 (active).
For O=C(COc1coc(CN2CCN(c3ccccc3)CC2)cc1=O)Nc1ccccc1F, the B-score was “inactive”.
In the case of CCCCCCCCCCOC(=O)Cn1c(COc2ccc(C)cc2)[n+](C)c2ccccc21, the B-score is reported as -10.1 (active).
For Cc1cc(=O)oc2cc(NC(=O)C3CC(=O)N(Cc4ccccc4)C3)ccc12 (configuration not stated), the B-score was -7.83 (active).
In the case of CC(=O)Nc1cccc(Oc2cc(C#N)c(C#N)cc2N2CCOCC2)c1, the B-score is reported as “inactive”.
For COc1cccc(CCNC(=O)COc2cccc3c2OC(C)(C)C3)c1, the B-score was -5.36 (active).
With O=C(O)c1ccc2c(c1)C(=O)N(c1ccc(/C=C/C(=O)c3ccccc3)cc1)C2=O the B-score was -6.62 (active).
For CCOC(=O)c1cc(NC(=O)SCC(=O)O)c(C)nc1C, the B-score was “inactive”.
In the case of CC(C)(C)n1c(=O)[nH]c2c(c1=O)CCC2, the B-score is reported as -7.85 (active).
For CCOC(=O)Nc1ccc2c(c1)N(C(=O)CCCl)c1ccccc1[S@]2=O, the B-score was “inactive”.
